PubChem BioAssay (NCATS)
Where “and” joins values, the source holds several entries; their conditions need not be identical. Equal values may be shown once. Records with an inconclusive call do not appear. Where a call stands in place of a potency, no number is given. Calls of active or inactive are those of the source. Unless noted, calls follow the shape of the dose curve; as a rule, active = well fitted curve in the direction sought with a large enough effect; inconclusive = small, poorly fitted or top-dose-only effect, or another doubt; inactive = no such curve, though single readings can be large; an effect the other way counts as inactive or inconclusive.

Columns and labels:
[1] = Nrf2 qHTS screen for inhibitors: Validation (AID 493153; active = well fitted inhibition curve with a large enough effect in the main read-out, with a control signal flat, not every such curve was filed as active; also: potency is read from the fitted curve at half-maximal effect); settings: Potency: luciferase luminescence; viability change: measured here: cytotoxicity max response
Method in brief: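 A549 cells carrying an ARE-driven firefly luciferase reporter, in 5% FBS OPTI-MEM, were treated with compounds in concentration-response for 18-24 h at 37°C. Viability was read by CellTiter-Fluor fluorescence, then Nrf2 activity by luciferase luminescence.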

[2] = qHTS for Inhibitors of Cell Surface uPA Generation: Validation Assay (AID 493164);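 also: RAW 264.7 macrophage cells exposed to compound for 18 h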
Method in brief: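 RAW 264.7, 4000 cells/well, o/n plating; cpd 7-pt 1:5 dilution 2.45 nM–38.3 uM final; 18 h, 37 C/5% CO2; ATP-Lite, 5 s luminescence exposure.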

[3] = target: Galactokinase (Homo sapiens) (UniProt P51570); test: qHTS Validation Assay for Inhibitors of Human Galactokinase (GALK) (AID 493189)
Method in brief: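 Luminescence from leftover ATP (Kinase-Glo Plus, 10 min) served as read-out after a 1 h room-temperature reaction of 5 nM GALK, 100 uM galactose and 35 uM ATP at pH8.0.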

[4] = Validation screen for small molecules that induce DNA re-replication in SW480 colon adenocarcinoma cells (AID 504364); also: potency is read from the fitted curve at half-maximal effect
Method in brief: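 SW480 cells seeded at 250 per well were exposed to compound or DMSO for 48 hr at 37 C, 5% CO2, then stained with Hoechst for 40 min. DNA content per nucleus was imaged (405 nm ex, 500-530 nm em).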

[5] = target: Phosphoglycerate kinase, glycosomal (Trypanosoma brucei brucei) (UniProt P07378); test: qHTS Validation Assay to Find Inhibitors of Phosphoglycerate Kinase (AID 504547)
Method in brief: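 Inhibition of the enzyme is judged by a Kinase-Glo Plus luminescent signal following a one-hour incubation at room temperature. Because 1,3-BPG is unstable, it is made in situ by GAPDH at 100nM final; no-PGK wells define the baseline.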

[6] = target: phosphoglycerate mutase (Leishmania major) (UniProt Q4Q090); test: qHTS Validation Assay to Find Inhibitors of Phosphoglycerate Mutase (AID 504548); settings: Potency: inhibition qHTS; also: series mostly up to about 58 µM
Method in brief: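 Lm PGAM at 1.25 nM final with substrate in 100 mM TEA pH 7.6, 5 mM MgCl2, 0.01% Tween-20; 45 min at room temperature. Kinase-GloPlus added, 10 min, end-point luminescence read.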

[7] = target: Ubiquitin carboxyl-terminal hydrolase 1 (Homo sapiens) (UniProt O94782); test: Inhibitors of USP1/UAF1: Pilot qHTS (AID 504865); also: nearly all actives have a fitted effect of over 35% in size; also: potency is read from the fitted curve at half-maximal effect
Method in brief: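 1nM USP1/UAF1 + cpd, 15 min RT; start w/ Ub-Rho 150nM final; kinetic FL 480/540 nm, 6 reads q60 s. Buffer 50mM HEPES pH 7.8, 0.5mM EDTA, 1mM TCEP, 0.01% Tween-20, 0.1 mg/ml BSA.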

[8] = qHTS for Inhibitors of ATXN expression: Validation of Cytotoxic Assay (AID 588349)
Method in brief: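 HEK293 cells were dosed with titrated compounds for 72 hr at 37 degrees C. Viability was read by CellTiter Glo luminescence, with intracellular ATP as the marker of cell survival.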

[9] = qHTS for Inhibitors of ATXN expression: Validation (AID 588378); also: series mostly up to about 57 µM; nearly all actives have a fitted effect of over 75% in size
Method in brief: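 Cells: HEK293-ATXN2-FFLuc, phenol-red free DMEM, 2 h attachment. Compound pin-transfer, 24 h, 37 degrees C, 5% CO2. CellTiter-Fluor 30 min, Ex405/Em525; Bright-Glo 5 min, luminescence 2 s exposure.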

[10] = target: Peptidyl-prolyl cis-trans isomerase NIMA-interacting 1 (Homo sapiens) (UniProt Q13526); test: qHTS Validation Assay to Find Inhibitors of Pin1 (AID 504536; active = well fitted inhibition curve with a large enough effect in the polarisation, with a control signal flat, not every such curve was filed as active; the % refers to the polarisation)
Method in brief: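 Fluorescence polarization competition: compounds (titration) displace HiFluor-488-labeled Pin1-1b peptide from Pin1 (0.3 uM final) in pH 7.5 HEPES buffer with DTT, 10 min at room temperature; %Activity normalized to no-enzyme wells, curves fitted.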

[11] = target: DNA dC->dU-editing enzyme APOBEC-3G (Homo sapiens) (UniProt Q9HC16); test: qHTS for inhibitors of Vif-A3G interactions: Validation (AID 588379)
Method in brief: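 HeLa cells stably expressing Vif and A3G-eYFP, 700 cells/well, incubated overnight at 37 deg C, then exposed to compound overnight at 37 deg C. Inhibition of Vif-mediated degradation read as increased yellow fluorescence (Ex 488/Em 500-530) by laser-scanning cytometry.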

[12] = target: Glucocorticoid receptor (Homo sapiens) (UniProt P04150); test: qHTS assay for small molecule agonists of glucocorticoid receptor signaling (AID 588532; active = well fitted curve in the direction sought with a large enough effect in the signal ratio, with a control signal flat; the % refers to the signal ratio); settings: HeLa MMTV-bla, beta-lactamase ratio, agonist, 18 h; stronger effect = higher value; percent of dexamethasone control, DMSO zero
Method in brief: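 Using MMTV-bla HeLa cells in medium with 1% stripped FBS and 25 mM HEPES, compounds were titrated and incubated overnight-length (18 h). Beta-lactamase cleavage of CCF4 was quantified by dual-emission fluorescence.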

[13] = qHTS assay for small molecule antagonists of peroxisome proliferator-activated receptor delta signaling (AID 588535; active = well fitted inhibition curve with a large enough effect in the signal ratio, with a control signal flat, not every such curve was filed as active; the % refers to the signal ratio;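 as to max response: cells co-treated with a PPAR-delta agonist as stimulator during compound exposure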); settings: HEK293T PPARd-UAS-bla, beta-lactamase FRET ratio, 18 h; 460 nm channel
Method in brief: (§1)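 Cell-based beta-lactamase assay in antagonist mode: 4000 HEK293T PPAR-delta-UAS-bla cells per well, 5 hr preincubation then 18 hr compound incubation at 37 C. IC50 obtained by Hill equation fitting.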

[14] = target: Peroxisome proliferator-activated receptor delta (Homo sapiens) (UniProt Q03181); test: as above
Method in brief: as §1

Sequence of Galactokinase (Homo sapiens) (P51570 whole entry, looked up): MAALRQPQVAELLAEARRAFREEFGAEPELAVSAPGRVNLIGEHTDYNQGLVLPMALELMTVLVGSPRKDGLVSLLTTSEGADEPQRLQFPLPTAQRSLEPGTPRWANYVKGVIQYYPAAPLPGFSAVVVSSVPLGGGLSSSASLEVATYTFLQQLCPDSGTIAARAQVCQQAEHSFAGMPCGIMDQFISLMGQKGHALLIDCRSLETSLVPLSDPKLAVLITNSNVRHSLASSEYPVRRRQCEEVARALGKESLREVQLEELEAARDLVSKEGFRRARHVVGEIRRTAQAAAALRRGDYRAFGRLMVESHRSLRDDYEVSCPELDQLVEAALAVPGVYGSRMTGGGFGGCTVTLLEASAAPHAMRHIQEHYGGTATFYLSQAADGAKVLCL
Sequence of Phosphoglycerate kinase, glycosomal (Trypanosoma brucei brucei) (P07378 whole entry, looked up): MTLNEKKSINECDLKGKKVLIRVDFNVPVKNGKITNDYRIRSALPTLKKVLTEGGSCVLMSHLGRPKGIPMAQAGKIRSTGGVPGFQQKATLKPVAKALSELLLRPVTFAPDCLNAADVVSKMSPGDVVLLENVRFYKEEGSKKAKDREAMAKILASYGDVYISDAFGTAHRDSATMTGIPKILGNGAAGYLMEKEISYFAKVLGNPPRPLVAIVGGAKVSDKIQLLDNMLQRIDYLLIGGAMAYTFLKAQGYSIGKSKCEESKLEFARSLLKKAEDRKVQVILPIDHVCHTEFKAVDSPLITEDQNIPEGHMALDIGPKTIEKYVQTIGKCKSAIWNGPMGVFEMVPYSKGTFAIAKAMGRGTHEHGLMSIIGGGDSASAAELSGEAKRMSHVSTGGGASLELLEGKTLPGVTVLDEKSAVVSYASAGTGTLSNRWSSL
Sequence of phosphoglycerate mutase (Leishmania major) (Q4Q090 1-553): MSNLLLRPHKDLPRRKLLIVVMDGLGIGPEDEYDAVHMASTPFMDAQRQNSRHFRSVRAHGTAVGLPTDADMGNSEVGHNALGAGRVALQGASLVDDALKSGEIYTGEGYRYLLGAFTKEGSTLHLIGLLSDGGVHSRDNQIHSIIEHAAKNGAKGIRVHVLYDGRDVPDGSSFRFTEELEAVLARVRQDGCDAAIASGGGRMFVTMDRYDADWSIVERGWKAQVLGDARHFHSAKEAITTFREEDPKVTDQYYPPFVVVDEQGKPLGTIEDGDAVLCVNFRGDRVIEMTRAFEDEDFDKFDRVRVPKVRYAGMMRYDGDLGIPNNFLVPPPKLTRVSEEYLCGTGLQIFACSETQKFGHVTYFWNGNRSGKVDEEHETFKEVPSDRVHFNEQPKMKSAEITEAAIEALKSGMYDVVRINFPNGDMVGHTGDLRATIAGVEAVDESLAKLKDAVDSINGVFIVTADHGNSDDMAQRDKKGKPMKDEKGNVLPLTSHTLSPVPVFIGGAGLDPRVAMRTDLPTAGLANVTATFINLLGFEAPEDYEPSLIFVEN
Sequence of Peptidyl-prolyl cis-trans isomerase NIMA-interacting 1 (Homo sapiens) (Q13526 whole entry, looked up): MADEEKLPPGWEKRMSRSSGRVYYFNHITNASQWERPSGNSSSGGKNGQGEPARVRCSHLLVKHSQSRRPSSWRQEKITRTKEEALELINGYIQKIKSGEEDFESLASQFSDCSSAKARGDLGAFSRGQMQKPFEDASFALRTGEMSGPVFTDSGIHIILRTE
Sequence of Ubiquitin carboxyl-terminal hydrolase 1 (Homo sapiens) (O94782 whole entry, looked up): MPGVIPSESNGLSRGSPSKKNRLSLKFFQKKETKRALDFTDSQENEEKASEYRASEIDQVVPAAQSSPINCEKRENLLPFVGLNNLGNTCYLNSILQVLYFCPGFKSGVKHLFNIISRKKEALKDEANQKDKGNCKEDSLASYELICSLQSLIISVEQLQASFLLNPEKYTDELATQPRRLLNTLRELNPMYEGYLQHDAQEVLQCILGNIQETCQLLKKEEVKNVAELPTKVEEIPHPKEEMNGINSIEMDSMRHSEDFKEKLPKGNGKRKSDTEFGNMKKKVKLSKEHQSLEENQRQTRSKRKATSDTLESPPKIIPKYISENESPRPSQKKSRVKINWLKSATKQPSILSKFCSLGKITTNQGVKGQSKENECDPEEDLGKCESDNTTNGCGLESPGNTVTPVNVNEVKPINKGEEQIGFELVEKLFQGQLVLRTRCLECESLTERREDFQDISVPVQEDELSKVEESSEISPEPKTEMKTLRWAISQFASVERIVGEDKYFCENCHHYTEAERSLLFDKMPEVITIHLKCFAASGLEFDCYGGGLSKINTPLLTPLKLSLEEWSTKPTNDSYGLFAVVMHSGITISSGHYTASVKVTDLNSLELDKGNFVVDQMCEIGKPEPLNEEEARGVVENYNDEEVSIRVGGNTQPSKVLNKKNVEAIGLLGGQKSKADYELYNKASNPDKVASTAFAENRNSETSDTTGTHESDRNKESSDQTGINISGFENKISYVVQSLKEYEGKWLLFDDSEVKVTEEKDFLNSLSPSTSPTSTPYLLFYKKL
Sequence of DNA dC->dU-editing enzyme APOBEC-3G (Homo sapiens) (Q9HC16 whole entry, looked up): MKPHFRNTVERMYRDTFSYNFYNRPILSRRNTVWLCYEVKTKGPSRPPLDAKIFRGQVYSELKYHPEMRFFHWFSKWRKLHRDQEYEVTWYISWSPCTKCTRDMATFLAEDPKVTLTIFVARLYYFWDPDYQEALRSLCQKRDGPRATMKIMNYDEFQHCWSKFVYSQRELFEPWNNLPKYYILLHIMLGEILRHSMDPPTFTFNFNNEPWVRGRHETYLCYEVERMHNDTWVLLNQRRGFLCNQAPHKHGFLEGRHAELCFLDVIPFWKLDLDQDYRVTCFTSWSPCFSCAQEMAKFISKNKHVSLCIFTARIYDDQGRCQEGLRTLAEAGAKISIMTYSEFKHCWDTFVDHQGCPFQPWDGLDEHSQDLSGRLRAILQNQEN
Sequence of Glucocorticoid receptor (Homo sapiens) (P04150 whole entry, looked up): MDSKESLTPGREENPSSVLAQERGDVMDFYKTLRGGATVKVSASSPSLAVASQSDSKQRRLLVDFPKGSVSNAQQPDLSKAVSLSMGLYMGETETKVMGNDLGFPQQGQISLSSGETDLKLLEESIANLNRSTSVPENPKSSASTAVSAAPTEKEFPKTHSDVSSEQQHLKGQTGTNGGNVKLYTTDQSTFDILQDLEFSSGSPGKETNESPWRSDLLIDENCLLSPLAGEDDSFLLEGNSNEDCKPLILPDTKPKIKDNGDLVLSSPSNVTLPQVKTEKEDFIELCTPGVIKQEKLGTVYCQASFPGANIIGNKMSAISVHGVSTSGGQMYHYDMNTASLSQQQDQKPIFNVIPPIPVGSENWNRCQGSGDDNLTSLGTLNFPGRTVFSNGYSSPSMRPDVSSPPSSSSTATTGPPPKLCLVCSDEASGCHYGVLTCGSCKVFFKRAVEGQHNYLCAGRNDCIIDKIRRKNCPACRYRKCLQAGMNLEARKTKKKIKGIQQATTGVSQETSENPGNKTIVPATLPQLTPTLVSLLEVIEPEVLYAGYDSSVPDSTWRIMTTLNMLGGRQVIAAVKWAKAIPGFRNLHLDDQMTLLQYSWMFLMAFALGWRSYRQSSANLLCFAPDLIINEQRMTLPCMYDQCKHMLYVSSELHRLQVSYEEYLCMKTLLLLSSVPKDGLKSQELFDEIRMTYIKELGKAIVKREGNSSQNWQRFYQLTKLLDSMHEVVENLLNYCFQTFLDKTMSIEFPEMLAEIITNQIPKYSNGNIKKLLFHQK
Sequence of Peroxisome proliferator-activated receptor delta (Homo sapiens) (Q03181 whole entry, looked up): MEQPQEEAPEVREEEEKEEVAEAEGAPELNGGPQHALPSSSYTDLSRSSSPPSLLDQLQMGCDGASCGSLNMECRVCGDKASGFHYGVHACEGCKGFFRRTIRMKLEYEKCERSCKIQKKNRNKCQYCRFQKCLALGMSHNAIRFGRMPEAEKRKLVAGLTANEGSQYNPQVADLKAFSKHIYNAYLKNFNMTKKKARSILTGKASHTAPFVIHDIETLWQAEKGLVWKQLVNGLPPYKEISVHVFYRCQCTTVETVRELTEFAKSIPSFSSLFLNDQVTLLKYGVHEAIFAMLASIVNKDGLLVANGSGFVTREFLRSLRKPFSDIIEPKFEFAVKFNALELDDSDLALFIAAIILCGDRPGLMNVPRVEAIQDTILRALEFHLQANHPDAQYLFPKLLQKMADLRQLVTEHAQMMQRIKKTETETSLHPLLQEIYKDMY

Row | Structure (SMILES) | Potency [1] | viability change [1] | outcome [2] | Potency [3] | Potency [4] | Potency [5] | Potency [6] | Potency [7] | Potency [8] | Potency [9] | Potency [10] | Potency [11] | activation [12] | max response [13] | outcome [14]
1 | O=c1[nH]ccc2c(O)cccc12 | inactive | -2.46% | inactive | inactive | inactive | inactive | inactive | inactive | inactive | inactive | – | – | – | – | –
2 | CCCCC[C@H](CC(=O)NO)C(=O)N[C@H](C(=O)N1CCC[C@H]1CO)C(C)C | 16.4 µM (active) | 2.77% | inactive | inactive | – | inactive | inactive | inactive | – | – | inactive | – | – | – | –
3 | Cc1nc(N=Nc2cc(S(=O)(=O)O)c3cc([N+](=O)[O-])cc(S(=O)(=O)O)c3c2)c(COP(=O)(O)O)c(C=O)c1O | inactive | -14.8% | inactive | inactive | inactive | – | – | 50.1 µM (active) and 39.8 µM (active) | inactive | inactive | – | inactive | – | – | –
4 | O=c1cc(-c2ccccc2)[nH]c2nc(Cl)ccc12 | inactive | -13.6% | inactive | inactive | 1.84 µM (active) | – | inactive | – | inactive | inactive | – | – | – | – | –
5 | O=c1cc(O)cc(/C=C/c2ccc(O)c(O)c2)o1 | inactive | -8.55% | inactive | inactive | inactive | – | inactive | inactive | inactive | inactive | – | – | – | – | –
6 | Nc1ccc(-c2ccc3ccccc3n2)cc1 | inactive | -6.75% | inactive | inactive | – | inactive | inactive | inactive | inactive | – | inactive | – | – | – | –
7 | CO/N=C(\C(=O)N[C@@H]1C(=O)N2C(C(=O)O)=C(CSc3nc(=O)c(O)nn3C)CSC12)c1csc(N)n1 (stereo partly specified) | inactive | 3.25% | inactive | inactive | inactive | inactive | inactive | inactive | inactive | inactive | – | – | – | – | –
8 | Fc1ccc(CN(C2=NCCN2)c2c(Cl)cccc2Cl)cc1 | inactive | -18.2% | inactive | inactive | – | inactive | inactive | – | – | – | inactive | – | – | – | –
9 | COc1ccc(C(=O)NCc2cccnc2)cc1C(=O)NCc1cccnc1 | inactive | -5.34% | inactive | inactive | inactive | – | inactive | inactive | inactive | – | – | – | – | – | –
10 | CC(=O)/C(C)=N/O | inactive | 20.6% | inactive | inactive | inactive | inactive | inactive | inactive | inactive | – | – | – | – | – | –
11 | C#CC(N)CCC(=O)O (stereo unspecified) | inactive | 2.08% | inactive | inactive | – | inactive | inactive | inactive | inactive | inactive | inactive | – | – | – | –
12 | CCSC(=N)N | inactive | 0.659% | inactive | inactive | – | inactive | inactive | inactive | inactive | inactive | inactive | inactive | – | – | –
13 | NC1(C(=O)O)CCc2cc(C(=O)O)ccc21 (stereo unspecified) | inactive | -0.824% | inactive | inactive | inactive | inactive | inactive | inactive | inactive | inactive | – | – | – | – | –
14 | O=c1[nH]c(=O)c2nc3ccccc3nc2[nH]1 | inactive | -5.91% | inactive | inactive | inactive | inactive | – | – | inactive | inactive | – | – | – | – | –
15 | C=CCn1c(=O)c2c(nc(-c3ccc(S(=O)(=O)O)cc3)n2C)n(C)c1=O | inactive | 9.3% | inactive | inactive | inactive | inactive | inactive | inactive | – | inactive | – | – | – | – | –
16 | CC(N)=O | inactive | 1.69% | inactive | inactive | inactive | inactive | inactive | inactive | inactive | inactive | – | – | – | – | –
17 | CC1CCN(CC[C@H]2CCCN2S(=O)(=O)c2cccc(O)c2)CC1 | inactive | 8.25% | inactive | inactive | – | inactive | inactive | inactive | inactive | inactive | inactive | inactive | – | – | –
18 | O=c1onc2cnc3ccccc3n12 | inactive | -4.79% | inactive | inactive | – | inactive | inactive | inactive | inactive | – | inactive | – | – | – | –
19 | COC(=O)[C@H](NC(=O)c1cc(-c2ccccc2)nc2ccccc12)c1ccccc1 | inactive | -11.1% | inactive | inactive | – | inactive | inactive | inactive | inactive | inactive | inactive | inactive | – | – | –
20 | CC1=C(/C=C/C(C)=C/C=C/C(C)=C\C(=O)O)C(C)(C)CCC1 | inactive | 8.59% | inactive | inactive | inactive | – | inactive | – | inactive | – | – | – | -7.34% (inactive) | 61.4% | inactive
21 | COc1cc(C(O)C(=O)O)ccc1O (stereo unspecified) | inactive | 10.2% | inactive | inactive | – | inactive | inactive | inactive | inactive | inactive | inactive | – | – | – | –
22 | Nc1ncnc2c1ncn2C1CCCO1 (stereo unspecified) | inactive | 12.1% | inactive | inactive | – | inactive | inactive | inactive | inactive | inactive | inactive | – | – | – | –
23 | N[C@H](C(=O)O)[C@H](O)C(=O)O | inactive | 7.86% | inactive | inactive | inactive | inactive | inactive | – | inactive | inactive | – | inactive | – | – | –
